# Results from PubChem BioAssay (NCATS).
# Values joined by “and” are separate entries in the source; they are usually repeats but may differ in a detail not shown here. Equal entries are not always repeated. Results filed as inconclusive are left out. Where a call stands in place of a potency, no number is given. Active and inactive are the calls of the source. Calls follow the shape of the dose curve; as a rule, active = well fitted curve in the direction sought with a large enough effect; inconclusive = small, poorly fitted or top-dose-only effect, or another doubt; inactive = no such curve, though single readings can be large; an effect the other way counts as inactive or inconclusive.
# Assay: P-glycoprotein substrates identified in KB-3-1 adenocarcinoma cell line, qHTS therapeutic library screen (AID 1346986); also: nearly all actives have a fitted effect of over 60% in size
# Settings: KB-3-1 parental cells viability, CellTiter-Glo, 72 h; series mostly up to 44.5 µM
# Method in brief: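 Viability by CellTiter-Glo after 72 h compound exposure at 37 degree C, 5% CO2. Cytotoxic call: curve class -1.1 to -2.4, maximum response >50%, AC50 < 10 uM, compared across KB-3-1 and P-gp-overexpressing KB-8-5-11.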
Compound,outcome,Potency
CC1(C)CC[C@]23CO[C@@]4(CCC5[C@@]6(C)CC[C@H](O[C@@H]7OC[C@H](O[C@@H]8O[C@H](CO)[C@@H](O)[C@H](O)[C@H]8O[C@@H]8OC[C@@H](O)[C@H](O)[C@H]8O)[C@H](O)[C@H]7O)[C@@](C)(CO)C6CC[C@@]5(C)[C@]4(C)CC2=O)[C@@H]3C1 (stereo partly specified),inactive [at 9.29 µM],–
COc1cc(O)cc(/C=C/c2cccc(O)c2)c1,–,inactive
Cn1ncnc1[C@@H]1c2n[nH]c(=O)c3cc(F)cc(c23)N[C@H]1c1ccc(F)cc1,–,inactive

# Assay: P-glycoprotein substrates identified in KB-8-5-11 adenocarcinoma cell line, qHTS therapeutic library screen (AID 1346987); also: nearly all actives have a fitted effect of over 65% in size; also: potency is read from the fitted curve at half-maximal effect
# Settings: KB-8-5-11 (P-gp overexpressing) viability, CellTiter-Glo, 72 h; series mostly up to 44.5 µM
# Method in brief: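 Human cervical adenocarcinoma KB-8-5-11 cells, selected in colchicine to over-express P-gp and assayed without it, were exposed for 72 h to titrated compounds. An ATP-based luminescent viability signal gave AC50.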
Compound,Potency,outcome,"activity change, negative = cytotoxicity"
CN(CC1COCCO1)S(=O)(=O)Nc1ccc2ccc3ncc(-c4cnn(C)c4)cc3c(=O)c2c1 (stereo unspecified),14.6 µM (active),–,–
C=C1C(=O)O[C@@H]2C[C@]3(C)[C@@H](CCC(C)O)[C@@H]3C[C@H]12 (stereo partly specified),inactive,–,–
O=C(O)c1cc(N(Cc2ccc(C3CCCCC3)cc2)C(=O)c2ccc(Oc3ccccc3)cc2)ccc1O,inactive,–,–
COc1ccc(NC(=O)C2C[C@H](C)CC[C@H]2C(C)C)cc1 (stereo partly specified),inactive,–,–
COc1c(C(C)C)c(O)c(O)c2c1C(OC)[C@H]1OC(=O)[C@@]23CCCC(C)(C)[C@H]13 (stereo partly specified),inactive,–,–
CNc1nc(Nc2ccc(C(=O)N3CCOCC3)cc2OC)nc2[nH]cc(Cl)c12,5.8 µM (active),–,–
CCC(C)C(=O)OC12C(OC(C)=O)C(C)C3(O)C(C=C(CO)CC4(O)C(=O)C(C)=CC43)C1C2(C)C (stereo unspecified),inactive,–,–
Fc1ccc(-c2nc(-c3ccccc3F)[nH]c2-c2ccncc2)cc1,inactive,–,–
CC(C)C[C@H](CO)Nc1nc(S[C@@H](C)c2ccccc2)nc2nc(N)sc12,inactive,–,–
COc1cc2ncc(-c3ccccc3)nc2cc1OC,8.2 µM (active),–,–
CC#CC(=O)Nc1ccc2ncnc(Nc3cccc(Br)c3)c2c1,11.6 µM (active),–,–
CC1(C)CCC2(C(=O)OC3OC(COC4OC(CO)C(O)C(O)C4O)C(O)C(O)C3O)CCC3(C)C(=CCC4C5(C)CCC(OC6OCC(O)C(O)C6O)C(C)(C)C5CCC43C)C2C1O (stereo unspecified),–,inactive [at 9.29 µM],–
C=C(C)C1=C[C@@]2(C)C(=CC1=O)CC[C@@H](O)[C@@H]2C,inactive,–,–
CCN1CCC[C@@H]1CNC(=O)c1ccc2c(c1)NC(=O)c1cccc(C)c1S2,inactive,–,–
CCN(CC)C(=O)C(c1ccccc1)N1CCN(c2ccc(NC(=O)c3ccccc3-c3cccnc3)cc2F)CC1 (stereo unspecified),inactive,–,–
CC1OC2OC(=O)C3(C)CC4C5(CO5)C5=CC(=O)OC(C)(C)C5=CC(=O)C4(C)C(C1=O)C23 (stereo unspecified),inactive,–,–
C=C(COC(=O)C(O)C(O)CN)C12OC1C1(C)C(=CC2=O)C(O)C(O)CC1C (stereo unspecified),inactive,–,–
COc1cc(/C=C2\CC[C@H]3COC[C@@H](c4cc(F)c(F)c(F)c4)N3C2=O)ccc1-n1cnc(C)c1,inactive,–,–
CC(C)(CO)c1cc2cc(NC(=O)C3(c4ccc5c(c4)OC(F)(F)O5)CC3)c(F)cc2n1CC(O)CO (stereo unspecified),inactive,–,–

Compound,Potency,outcome,"activity change, negative = cytotoxicity"
C=C1CC[C@@H]2[C@](C)(CO)[C@H](O)CC[C@@]2(C)[C@@H]1C/C=C1/C(=O)OCC1OC(=O)/C(=C/CO)C(O)C[C@@H]1C(=C)CC[C@@H]2[C@](C)(CO)[C@H](O)CC[C@]21C (stereo partly specified),inactive,–,–
C=C1[C@H]2CC[C@H](C(=O)O)[C@@]23CC[C@H](C3)C1(C)C,inactive,–,–
C=C1C(=O)O[C@@H]2[C@H]1CC[C@H](C)[C@]1(CCC(=O)O1)C2(C)O (stereo partly specified),inactive,–,–
O=C1NC(=O)C(c2cnc3ccccn23)=C1c1cn2c3c(cc(F)cc13)CN(C(=O)N1CCCCC1)CC2,16.4 µM (active),–,–
CO[C@H]1O[C@@H]2O[C@@]3(C)CCC4[C@H](C)CCC([C@H]1C)[C@]42OO3 (stereo partly specified),inactive,–,–
Cc1nc(C(=O)N2CCC[C@H]2Cc2nnc(-c3ccccc3)o2)c(-c2ccccc2F)s1,inactive,–,–
COC1CC(O[C@H]2CC[C@]3(C)C4CC[C@@]5(C)C(=O)[C@]4(CC[C@@H]3C2)CC[C@@H]5C2=CC(=O)OC2)OC(C)C1OC1OC(COC2OC(CO)C(O)C(O)C2O)C(O)C(O)C1O (stereo partly specified),2.19 µM (active),–,–
Cc1[nH]c2ccccc2c1CCNC(=O)c1cccs1,inactive,–,–
C1=C/COCc2cc(ccc2OCCN2CCCC2)Nc2nccc(n2)-c2cccc(c2)COC/1,4.61 µM (active) and 7.31 µM (active),–,–
Nc1nc(Nc2ccc3c(c2)CCC(N2CCCC2)CC3)nn1-c1cc2c(nn1)-c1ccccc1CCC2 (stereo unspecified),14.6 µM (active),–,–
CN(C)c1ccc(NC(=O)NS(=O)(=O)c2ccc(Cl)cc2)cc1,inactive,–,–
C=CC(=O)N1CCC(Oc2cc3c(Nc4ccc(Cl)c(Cl)c4F)ncnc3cc2OC)CC1,11.6 µM (active),–,–
Cc1cccc(N2CCN(C(=O)c3cc(S(=O)(=O)N(C)C)ccc3N3CCCC3)CC2)c1C,inactive,–,–
CC/C(C)=C/C(=O)OC1C(OC2(C)CCC3C(C4C(C)CCC42)C3(C)C)OC(C)C(O)C1O (stereo unspecified),inactive,–,–
CC(=O)OCC(=O)[C@@]12O[C@@H]1C[C@H]1[C@@H]3CC=C4C[C@@H](O)CC[C@]4(C)[C@H]3CC[C@@]12C,inactive,–,–
C[C@@H]1O[C@@H](O[C@H]2[C@@H]3C=CO[C@@H](O[C@@H]4O[C@H](CO)[C@@H](O)[C@H](O)[C@H]4O)[C@@H]3[C@@]3(CO)O[C@@H]23)[C@H](O)[C@H](OC(=O)/C=C/c2ccccc2)[C@H]1O,inactive,–,–
CC1(C)CC[C@]23CO[C@@]4(CCC5[C@@]6(C)CC[C@H](O[C@@H]7OC[C@H](O[C@@H]8O[C@H](CO)[C@@H](O)[C@H](O)[C@H]8O[C@@H]8OC[C@@H](O)[C@H](O)[C@H]8O)[C@H](O)[C@H]7O)[C@@](C)(CO)C6CC[C@@]5(C)[C@]4(C)CC2=O)[C@@H]3C1 (stereo partly specified),–,–,-22.9% [at 9.29 µM] (inactive)
COc1cc(O)cc(/C=C/c2cccc(O)c2)c1,inactive,–,–
Cn1ncnc1[C@@H]1c2n[nH]c(=O)c3cc(F)cc(c23)N[C@H]1c1ccc(F)cc1,inactive,–,–
